SMILES strings stand for the structures. Values without a mark were called inactive. Results filed as inconclusive are left out. Calls of active or inactive are those of the source. Unless noted, calls follow the shape of the dose curve; as a rule, active = well fitted curve in the direction sought with a large enough effect in the repeat runs; inconclusive = weak or mixed curves; inactive = no such curve, though single readings can be large; an effect the other way counts as inactive or inconclusive.

A short description of test [1]: qHTS assay to identify small molecule antagonists of the estrogen related receptor (ERR) signaling pathway from Tox21 library - cell viability counter screen (AID 1224834). Also: nearly all actives have a fitted effect of over 30% in size. Also: potency is read from the fitted curve at half-maximal effect. The gist of the method: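 Multiplexed viability counter screen in ERR cells: 17.5 h compound exposure at 37 C, CellTiter-Fluor added, 30 min at 37 C/5% CO2, fluorescence read.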
(In general: In qHTS, concentration-response curves come from the screen itself.)

The target in test [2] is Luciferin 4-monooxygenase (Photinus pyralis) (UniProt P08659). Briefly: qHTS assay to identify small molecule inhibitors of firefly luciferase (AID 1224835). Also: nearly all actives have a fitted effect of over 25% in size. Also: potency is read from the fitted curve at half-maximal effect. Summed up:
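Quantitative HTS format; KM concentrations of both substrates. Purified P. pyralis FLuc activity quantified from luminescence images.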

Test [3] in a line: qHTS assay to identify small molecule agonists of the constitutive androstane receptor (CAR) signaling pathway - cell viability counter screen (AID 1224836). Also: % is scaled to controls: 0 for no effect and ±100 for the full control effect; nearly all actives have a fitted effect of over 45% in size. The gist of the method: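 HepG2 cells stably carrying hCAR and a CYP2B6-2.2kb reporter; 15-concentration compounds plus PK11195 (final 0.75 uM), 23 hr at 37 C/5% CO2. Viability read by CellTiter-Fluor fluorescence.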
The nature of test [4]: qHTS assay to identify small molecule antagonists of the estrogen related receptor signaling pathway with the pleiotropic PPARgamma coactivator (PGC) from Tox21 10K library - cell viability counter screen (AID 1224840; active = well fitted cell-killing curve with a large enough effect in the repeat runs, not every such curve was filed as active; also: nearly all actives have a fitted effect of over 40% in size; also: potency is read from the fitted curve at half-maximal effect). Summed up: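 Fluorescence read-out of CellTiter-Fluor viability reagent, added after cells had been exposed to compound in DMSO for 17.5 h at 37 C; 30 min development at 37 C/5% CO2. Cells: PGC/ERR line, 2,000/well.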

Test [5] is described as follows: qHTS assay to identify small molecule antagonists of the estrogen related receptor signaling pathway with the pleiotropic PPARgamma coactivator (PGC) from Tox21 10K library (AID 1224841; call rule not given here; also: actives are mostly falling curves and most rising ones were filed inactive; nearly all actives have a fitted effect of over 50% in size; also: potency is read from the fitted curve at half-maximal effect). The gist of the method: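 Luminescence read-out (One-Glo luciferase reagent, 30 min at room temperature) from PGC/ERR cells exposed to DMSO-dissolved test compounds for 18 h at 37 C; cells, 2,000 per well, had been preincubated 6 h before compound transfer.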

Test [6] is described as follows: qHTS assay to identify small molecule agonists of the estrogen related receptor signaling pathway with the pleiotropic PPARgamma coactivator (PGC) from Tox21 10K library (AID 1224842). Also: nearly all actives have a fitted effect of over 15% in size. Also: potency is read from the fitted curve at half-maximal effect. As to activation: % is scaled to controls: 0 for no effect and ±100 for the full control effect. The gist of the method: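 PGC/ERR reporter cells (NTP line) were seeded 2,000 per well, rested 6 h at 37 C/5% CO2, then pin-dosed with compounds in DMSO for 18 h at 37 C; luciferase read by One-Glo luminescence after 30 min at room temperature.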

Test [7] has as its target Thyrotropin receptor (Homo sapiens) (UniProt P16473). The experiment in a line: qHTS assay to identify small molecule agonists of the thyroid stimulating hormone receptor (TSHR) signaling pathway (AID 1224843; calls by dose curve; also: nearly all actives have a fitted effect of over 45% in size; also: potency is read from the fitted curve at half-maximal effect; as to activation: % is scaled to controls: 0 for no effect and ±100 for the full control effect). The gist of the method: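 Using 15 concentrations per compound in triplicate, cAMP production was monitored in TSHR-HEK293 cells after 30 min compound incubation at RT; HTRF reagents followed, with fluorescence intensity recorded after 1 h.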

Test [8] can be described thus: qHTS assay to identify small molecule agonists of the hypoxia (HIF-1) signaling pathway - cell viability counter screen (AID 1224844; calls by dose curve; also: nearly all actives have a fitted effect of over 50% in size; also: potency is read from the fitted curve at half-maximal effect). Summed up:
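CellTiter-Glo luminescence read-out, 30 min RT, taken in the same wells as the beta-lactamase HRE reporter assay; HRE-bla ME-180 cells, 0.5% dialyzed FBS, 17 hr compound treatment at 37C, 5% CO2.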

Test [9] is described as follows: qHTS assay to identify small molecule agonists of the hypoxia (HIF-1) signaling pathway (AID 1224846; active = well fitted activation curve with a large enough effect in the signal ratio in the repeat runs, not every such curve was filed as active; the % refers to the signal ratio; also: % is scaled to controls: 0 for no effect and ±100 for the full control effect). Summed up:
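Beta-lactamase FRET read-out (CCF4-AM substrate) from ME-180 cells carrying an HRE-driven bla reporter, after 17 hrs compound exposure at 37C/5% CO2. Cells were seeded at 2,000 per well in 0.5% dialyzed FBS medium and preincubated 5 hrs.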

Test [10] can be described thus: qHTS assay to identify small molecule agonists of H2AX - cell viability counter screen (AID 1224847; calls by dose curve; also: top concentration of the series differs between compounds; % is scaled to controls: 0 for no effect and ±100 for the full control effect; nearly all actives have a fitted effect of over 30% in size). Summed up:
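CHO-K1 cells plated overnight at 37C, then exposed 3 h at 37C to compounds at 15 concentrations (0.76% DMSO final). Viability by CellTiter-Glo luminescence after 30 min at room temperature.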

Test [11] in a line: qHTS assay to identify small molecule antagonists of the estrogen related receptor (ERR) signaling pathway from Tox21 library (AID 1224848). Also: nearly all actives have a fitted effect of over 50% in size. Also: potency is read from the fitted curve at half-maximal effect. Summed up: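 Tox21 10K compounds in DMSO tested for ERR pathway antagonism in NTP's ERR cell line; 18 h, 37 C exposure; ONE-Glo luminescence.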
A short description of test [12]: qHTS RealTime-Glo MT Cell Viability Assay in HepG2 cells - 24 hour (AID 1224867). Also: nearly all actives have a fitted effect of over 50% in size. Also: potency is read from the fitted curve at half-maximal effect. The gist of the method:
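Luminescence read-out: viable HepG2 cells reduce a prosubstrate to a NanoLuc substrate, giving a signal proportional to live cell number. Reads taken at 0, 8, 16, 24, 32 and 40 h of compound exposure at 37 C.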

Test [13] is described as follows: qHTS RealTime-Glo MT Cell Viability Assay in HEK293 cells - 32 hour (AID 1224868). Also: nearly all actives have a fitted effect of over 50% in size. Also: potency is read from the fitted curve at half-maximal effect. Summed up:
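Nonlytic real-time viability readout: viable cells convert prosubstrate to NanoLuc substrate, giving luminescence proportional to live cell number. HEK293, 600 cells/well, compound added after 5 h, continuous culture at 37 C.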

The nature of test [14]: A CellTox Green Cytotoxicity Assay to monitor cytotoxicity in HEK293 cells - 0 hour (AID 1224869). Summed up:
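Read-out: fluorescence of a cell-impermeant cyanine dye staining DNA of dead cells, proportional to cytotoxicity. HEK293, 600 cells/well with reagent, compound (23 nL DMSO) added after 5 h; reads at 0, 8, 16, 24, 32, 40 h.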

Test [15] is described as follows: qHTS RealTime-Glo MT Cell Viability Assay in HepG2 cells - 40 hour (AID 1224870). The gist of the method:
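HepG2 cells mixed with RealTime-Glo MT reagents (NanoLuc plus cell-permeant prosubstrate) were seeded at 600 cells/well, incubated 5 h at 37 C/5% CO2, then pinned with compounds in DMSO; nonlytic luminescence tracked viability during 40 h treatment.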

The target in test [16] is Nuclear receptor subfamily 1 group I member 3 (Homo sapiens) (UniProt Q14994). Briefly: qHTS assay to identify small molecule agonists of the constitutive androstane receptor (CAR) signaling pathway (AID 1224839). Also: % is scaled to controls: 0 for no effect and ±100 for the full control effect; nearly all actives have a fitted effect of over 15% in size. Summed up: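 HepG2 cells stably co-transfected with hCAR and a CYP2B6-2.2kb luciferase reporter; compounds at 15 concentrations with 0.75 uM PK11195 present. After 24 hr at 37 C, luciferase read by ONE-Glo luminescence.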
Nuclear receptor subfamily 1 group I member 3 (Homo sapiens), sequence (Q14994 whole entry, looked up): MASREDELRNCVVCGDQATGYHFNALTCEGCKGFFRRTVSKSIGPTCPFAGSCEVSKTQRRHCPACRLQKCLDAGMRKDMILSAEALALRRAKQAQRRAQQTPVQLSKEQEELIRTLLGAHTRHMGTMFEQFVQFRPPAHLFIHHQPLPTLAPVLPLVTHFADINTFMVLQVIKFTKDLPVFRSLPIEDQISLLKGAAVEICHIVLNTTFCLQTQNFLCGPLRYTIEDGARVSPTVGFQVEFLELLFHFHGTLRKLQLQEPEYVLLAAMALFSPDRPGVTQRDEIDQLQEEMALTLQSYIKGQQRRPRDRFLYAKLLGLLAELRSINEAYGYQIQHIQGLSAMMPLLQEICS

A short description of test [17]: qHTS assay to identify small molecule agonists of the estrogen related receptor (ERR) signaling pathway from Tox21 library (AID 1224849; calls by dose curve; also: % is scaled to controls: 0 for no effect and ±100 for the full control effect; nearly all actives have a fitted effect of over 15% in size). The note with it: ERR reporter cell line, ONE-Glo luciferase, 18 h; at 92.4 µM (top of the series) unless noted. Summed up:
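Luminescence readout (ONE-Glo, 30 min RT) after 18 h compound exposure at 37 C of NTP-supplied ERR reporter cells; cells were plated 6 h before compound addition by pin tool.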

A short description of test [18]: qHTS assay to identify small molecule antagonists of the constitutive androstane receptor (CAR) signaling pathway - cell viability counter screen (AID 1224837). Also: potency is read from the fitted curve at half-maximal effect; nearly all actives have a fitted effect of over 45% in size. The gist of the method:
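Read-out: CellTiter-Fluor fluorescence after 23 hr at 37 C/5% CO2. Cells: HepG2 double-stable for hCAR and CYP2B6-2.2kb. Compounds tested at 15 concentrations in the presence of CITCO, final concentration 50 nM.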

Test [19] can be described thus: qHTS assay to identify small molecule agonists of H2AX (AID 1224845; active = well fitted activation curve with a large enough effect in the signal ratio in the repeat runs, not every such curve was filed as active; the % refers to the signal ratio; also: potency is read from the fitted curve at half-maximal effect). Summed up: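 Wild-type CHO-K1 cells plated overnight, then exposed 3 hr at 37C to compounds at 15 concentrations (0.76% DMSO). Lysed, then HTRF anti-pH2AX(S139)-cryptate/anti-H2AX-d2 detection after 24 hr at room temperature; emissions 665 and 620 nm.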

Luciferin 4-monooxygenase (Photinus pyralis), sequence (P08659 whole entry, looked up): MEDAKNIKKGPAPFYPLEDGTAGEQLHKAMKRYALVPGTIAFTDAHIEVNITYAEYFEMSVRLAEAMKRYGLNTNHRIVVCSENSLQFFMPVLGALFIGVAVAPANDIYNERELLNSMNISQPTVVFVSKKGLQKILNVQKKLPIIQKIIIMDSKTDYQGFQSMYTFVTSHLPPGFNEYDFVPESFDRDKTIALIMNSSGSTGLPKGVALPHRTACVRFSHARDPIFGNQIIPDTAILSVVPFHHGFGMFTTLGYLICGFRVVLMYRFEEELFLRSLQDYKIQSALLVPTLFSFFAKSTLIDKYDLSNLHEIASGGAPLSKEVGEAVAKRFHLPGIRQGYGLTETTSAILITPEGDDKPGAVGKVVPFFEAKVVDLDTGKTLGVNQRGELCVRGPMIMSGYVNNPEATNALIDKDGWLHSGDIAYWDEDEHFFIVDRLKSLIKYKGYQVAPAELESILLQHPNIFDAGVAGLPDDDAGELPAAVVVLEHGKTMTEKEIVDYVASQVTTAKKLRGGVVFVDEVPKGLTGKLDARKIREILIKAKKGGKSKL
Thyrotropin receptor (Homo sapiens), sequence (P16473 whole entry, looked up): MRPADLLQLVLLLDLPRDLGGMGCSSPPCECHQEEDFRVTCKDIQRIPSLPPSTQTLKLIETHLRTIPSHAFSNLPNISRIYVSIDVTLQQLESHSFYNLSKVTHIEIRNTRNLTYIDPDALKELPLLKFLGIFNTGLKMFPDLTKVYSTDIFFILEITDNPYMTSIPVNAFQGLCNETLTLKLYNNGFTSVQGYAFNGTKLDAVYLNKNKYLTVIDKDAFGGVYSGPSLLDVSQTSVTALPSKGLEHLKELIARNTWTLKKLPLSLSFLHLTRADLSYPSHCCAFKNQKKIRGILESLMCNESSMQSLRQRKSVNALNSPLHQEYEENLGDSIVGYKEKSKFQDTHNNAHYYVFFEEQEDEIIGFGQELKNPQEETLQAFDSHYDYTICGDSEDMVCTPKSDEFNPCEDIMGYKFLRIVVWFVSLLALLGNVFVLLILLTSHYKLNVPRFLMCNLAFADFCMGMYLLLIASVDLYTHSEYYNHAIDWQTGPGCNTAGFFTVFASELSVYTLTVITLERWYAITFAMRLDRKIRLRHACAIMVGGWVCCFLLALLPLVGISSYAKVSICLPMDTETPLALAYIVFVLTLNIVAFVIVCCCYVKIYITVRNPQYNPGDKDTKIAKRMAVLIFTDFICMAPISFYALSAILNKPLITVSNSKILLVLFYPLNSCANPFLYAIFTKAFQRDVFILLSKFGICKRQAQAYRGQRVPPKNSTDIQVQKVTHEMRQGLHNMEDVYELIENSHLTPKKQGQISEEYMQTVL

As to `Cc1cc(C)cc(OP(=O)(Oc2cc(C)cc(C)c2)Oc2cc(C)cc(C)c2)c1`, the Potency result in test [1], in test [2], in test [3], in [4], in test [5] and in [6] was “inactive” in each case. In addition, the Potency result in [7], in test [8], in test [10], in test [11], in [12] and in test [13] was “inactive” in each case. Besides, the Potency entry in test [14] and in test [15] was “inactive” each time. Besides, the compound was classed as inactive in [9].

For `CC(C)C1CCC(Cc2ccc(Cl)cc2)C1(O)Cn1cncn1` (stereo not given), the Potency is 53.9 µM (active) in test [1]; 15.2 µM (active) in [5]; 48.1 µM (active) in [7]; 54.4 µM (active) in test [8]; 27 µM (active) in [11]; 43.2 µM (active) in [12]. For the same compound, the Potency in test [13] was 12.2 µM (active). The Potency entry in [2], in [16], in [6] and in [14] was “inactive” in each case. For the same compound, the activity change, positive = activation in [17] is -68.5%.

`CC(=[OH+])/C=C(/C)[O-].CC(=[OH+])/C=C(\C)[O-].CC(=[OH+])/C=C(\C)[O-].[Al]`: the Potency entry in test [1], in test [3], in [4], in [8], in test [12] and in test [13] was “inactive” throughout. Also, the Potency entry in test [14] and in test [15] was “inactive” throughout. For the same compound, the Potency in test [2] was 71 µM (active). In addition, the call in [9] was inactive.

In the case of `C=CC(=O)OCCCCOC(=O)C=C`, the Potency is 54.5 µM (active) in test [1]; 61.1 µM (active) in test [18]; 48.6 µM (active) in [4]; 21.7 µM (active) in [6]; 101 µM (active) in test [19]; 49 µM (active) in test [12]. Further, the Potency in [13] is 34.7 µM (active). Further, the Potency entry in test [2], in test [16], in test [5], in test [11] and in [14] was “inactive” each time. Moreover, the activity change, positive = activation in test [17] is -26.6% (active).

(Values after PubChem BioAssay (Tox21).)
